Many of the other results were omitted from the sample, so hits are more common in it than they were.
ST2 IL33 inh: blocks human ST2 binding to IL-33; Q01638; AlphaLISA ST2-Fc/biotin-IL-33 interaction, 1 h; inhibition, % for hits at 17 µM; actives 2.3% (n = 78,000); AID 1259354; in the data active = inhibition above about 30%
Target sequence (Q01638 whole entry, looked up): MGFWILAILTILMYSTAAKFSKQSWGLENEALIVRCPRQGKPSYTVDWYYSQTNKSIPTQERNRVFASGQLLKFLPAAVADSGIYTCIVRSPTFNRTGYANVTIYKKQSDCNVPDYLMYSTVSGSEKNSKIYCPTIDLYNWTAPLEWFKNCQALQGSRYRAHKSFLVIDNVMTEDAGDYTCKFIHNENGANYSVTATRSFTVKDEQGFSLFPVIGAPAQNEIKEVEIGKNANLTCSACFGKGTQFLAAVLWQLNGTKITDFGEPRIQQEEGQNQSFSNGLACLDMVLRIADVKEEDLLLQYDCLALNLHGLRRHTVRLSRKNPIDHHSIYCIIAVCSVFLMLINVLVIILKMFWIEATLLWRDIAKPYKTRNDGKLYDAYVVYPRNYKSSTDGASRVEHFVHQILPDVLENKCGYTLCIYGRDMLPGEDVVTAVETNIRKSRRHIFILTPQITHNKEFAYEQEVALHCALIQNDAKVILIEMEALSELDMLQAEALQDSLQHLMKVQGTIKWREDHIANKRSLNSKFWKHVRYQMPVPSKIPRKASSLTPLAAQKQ
Large screens that a line does not name were inactive.

Cc1ccc(Cl)cc1N1CCN(C(=O)C(NS(=O)(=O)c2cccs2)C(C)C)CC1 (configuration not stated)	none
CCOc1ccc(N2C(=O)Nc3ccc(Br)cc3C2(O)C(=O)NC(C)CC)cc1 (configuration not stated)	none
Cc1ccc(N2C(=O)C3Sc4[nH]c(=O)sc4C(c4ccccc4)C3C2=O)cc1 (configuration not stated)	ST2 IL33 inh 34.0%
COc1ccc2nc3oc(C(=O)N4CCOCC4)cc3cc2c1	none
Cc1cc(NC(=O)CS(=O)(=O)c2cn(Cc3ccccc3Cl)c3ccccc23)no1	none
NC(=O)c1csc(-c2cc(NC3CCCC3)nc3[nH]ccc23)n1	none
CCCn1ccnc1CN1CCCC1c1ccccn1 (configuration not stated)	none
CC1(C)CC(=O)C2=C(C1)OC(N)=C(C#N)C21CCCCC1	none
Cc1ccc(C(=O)Nc2ncc(S(=O)(=O)c3ccc([N+](=O)[O-])cc3)s2)cc1C	none
CC(=O)Nc1ccc(/C=C/c2ccccc2)cn1	none
Cc1cccc(C2=N/C(=C\c3ccc(Br)cc3)C(=O)O2)c1	none
CC1=NN(c2cc(C(=O)O)cc(C(=O)O)c2)C(=O)/C1=C\c1ccc(N(C)C)cc1	ST2 IL33 inh 76%
O=C(O)c1cccc(N=Cc2cccc([N+](=O)[O-])c2O)c1	none
COc1ccc(N(CN2C(=O)c3ccccc3C2=O)C(C)=O)cc1	none
CCC(C)NS(=O)(=O)c1ccc(Cl)s1 (configuration not stated)	none
NC(=O)c1cccn1Cc1cccc(Cl)c1	none
CCCCNC(=O)C1(O)c2ccccc2NC(=O)N1c1ccc(OCC)cc1 (configuration not stated)	none
Clc1ccccc1-n1cnnc1Cc1cccnc1	none
COc1cc(C=C2C(=O)OC(C)(C)OC2=O)cc(Br)c1O	none
Cc1cc(Cc2ccc(NC(=O)c3cccs3)c(C)c2)ccc1NC(=O)c1cccs1	none
CC(=O)Nc1cccc(NCCC(=O)O)c1	none
CCOc1ccc(NC(=O)c2ccccc2Cl)cc1	none
Cc1cccc2[nH]c(-c3ccc(NC(=O)c4ccc(N)cc4)cc3)nc12	none
COc1ccc(/C=C(/NC(=O)c2ccco2)C(=O)Nc2ccc(OC)cc2)cc1	none
Cn1c(NCc2ccccc2)nc2c1c(=O)[nH]c(=O)n2C	none
CCC(C)n1c(=N)c(C(=O)NC2CCCCC2)cc2c(=O)n3ccccc3nc21 (configuration not stated)	none
CC(C)c1ccc(CN2CCCC3(CCN(S(C)(=O)=O)C3)C2)cc1 (configuration not stated)	none
CCCn1c(CCCNC(=O)c2cccs2)nc2ccccc21	none
Cc1ccc(-c2nc3ncccc3o2)cc1NC(=O)COc1ccc(Br)cc1	none
CCSC1=N/C(=C\c2ccc3c(c2)OCO3)C(=O)S1	ST2 IL33 inh 55%
CC1CCc2cc(F)ccc2N1S(=O)(=O)c1ccc([N+](=O)[O-])cc1 (configuration not stated)	ST2 IL33 inh 36%
CC1CCc2c(sc(NC(=O)c3ccccc3Cl)c2C(=O)NCc2ccco2)C1 (configuration not stated)	none
COc1cc(Cl)c(C)cc1NC(=O)c1ccc(F)cc1	none
COCc1cc(C)nc(SCc2ccccc2Cl)c1C#N	none
O=C1CC(NCc2ccc3c(c2)OCO3)C(=O)N1c1ccccc1 (configuration not stated)	none
Cc1ncsc1CCn1nc(C(=O)NC2CC2)c2c1CCN(C(=O)c1cc3ccccc3o1)C2	none
COc1ccc2c(c1)c(CC(=O)NCc1cccnc1)c(C)n2C(=O)c1ccc(Cl)cc1	none
O=C1CCC(C(=O)N2CCC(c3nc4ccccc4o3)CC2)CN1CCN1CCOCC1 (configuration not stated)	none
COc1ccc(OC)c(S(=O)(=O)NCC(C)C)c1	none
Cc1ccc2[nH]c3c(c2c1)CCCC3=O	none
COCCC(=O)NC1CCCN(CCc2ccccc2)C1 (configuration not stated)	none
CCN(CC)CCn1c(SCC(=O)N2CCCCC2C)nc2c(sc3ccccc32)c1=O (configuration not stated)	none
COc1ccccc1N1C(=O)CC(N2CCOCC2)C1=O (configuration not stated)	none
COc1ccc2cc3cc(C(=O)Nc4ccc(OC)c(Cl)c4)oc3nc2c1	ST2 IL33 inh 31.0%
O=[N+]([O-])c1ccccc1/C=C/c1ccc2cccc(O)c2n1	ST2 IL33 inh 41%
O=C1CC(c2ccccc2)CC2=C1C(c1cc(Br)ccc1F)Nc1ccccc1N2 (configuration not stated)	none
CCN(CC)CCNc1c2c(c(C#N)c3nc4ccccc4n13)CCC2	none
Cc1c(C(C)NCc2ccc(F)c(F)c2)cnn1-c1ccccc1 (configuration not stated)	none
CC(C)c1ccc(C(=O)Nc2ccccc2C(N)=O)cc1	none
COc1ccccc1Cc1nc(-c2cccc([N+](=O)[O-])c2)no1	ST2 IL33 inh 32%
COC(=O)C1C(=O)C2=C(CC1C)NC(C)=C(C(=O)OC1CCCCCC1)C2c1cccc(F)c1 (configuration not stated)	none
CCOc1cc(/C=C(\C#N)c2nn(-c3ccccc3)c(N)c2C#N)cc(Br)c1OC	ST2 IL33 inh 31%
O=C1CC(c2ccccc2)CC2=C1C(c1cc3c(cc1[N+](=O)[O-])OCO3)Nc1ccccc1N2 (configuration not stated)	ST2 IL33 inh 44%
Oc1oc(-c2ccc(Cl)cc2)nc1C=Nc1cccc(F)c1	ST2 IL33 inh 31%
CC(=O)N(C1=C(NC2CCCCC2)C(=O)c2ccccc2C1=O)c1ccc(F)c(F)c1	ST2 IL33 inh 45%
CCOc1ccc(C2OC(=O)Cc3cc(OCC)c(OCC)cc32)cc1 (configuration not stated)	none
CCC(C)NC(=O)CSc1nc2nc(C)c(Cc3cccc(Cl)c3)c(C)n2n1 (configuration not stated)	none
O=[N+]([O-])c1ccc(N2CCN(S(=O)(=O)c3ccc(Cl)cc3)CC2)cc1	ST2 IL33 inh 35.0%
CCC(=O)NC(N)=Nc1nc(C)c2cc(C)ccc2n1	none
Cc1cccc(N=C2NC(=O)/C(=C\c3ccco3)S2)c1	ST2 IL33 inh 31.0%
CCC(=O)Nc1ccc(-c2nc3ncccc3o2)cc1	none
COc1ccc2c(c1)CCc1c(C(=O)Nc3ccccc3SC)noc1-2	none
Oc1oc(-c2ccccc2)nc1C=Nc1cccc(F)c1	none
CC(C)c1ccc(/C=C2/SC(=Nc3ccccc3)NC2=O)cc1	ST2 IL33 inh 37%
O=C(c1ccc(Cl)cc1)N1N=C(C2CCCCC2)CC1(O)C(F)(F)F (configuration not stated)	none
O=C(NC1CCCCC1)c1cc(=O)[nH]c2ccc(Br)cc12	none
C=CCN1C(=O)c2ccccc2Sc2ccc(C(=O)NC3CCCCC3)cc21	none
CC(C)C(C(=O)Nc1ccc([N+](=O)[O-])cc1)N1C(=O)c2ccccc2C1=O (configuration not stated)	none
CN(C)CC1(O)CCCN(C(=O)c2cccc3cc[nH]c23)C1 (configuration not stated)	none
NC(=O)CSc1nc2ccc(Cl)cc2o1	none
COc1ccc(/C=C(\C#N)c2nc(-c3ccc(C)cc3)cs2)cc1	ST2 IL33 inh 60%
CC1=NN(c2cccc(Cl)c2)C(=O)/C1=C\c1ccc(-c2cc([N+](=O)[O-])ccc2O)o1	ST2 IL33 inh 91.0%
COc1cc(C2Nc3ccccc3-c3nnc(SC)nc3O2)cc([N+](=O)[O-])c1O (configuration not stated)	none
CC1CCC(NC(=O)c2ccc(CS(=O)(=O)c3ccc(Br)cc3)o2)CC1 (configuration not stated)	none
c1csc(-c2noc(CN3CCN(C4CCc5ccccc5C4)CC3)n2)c1 (configuration not stated)	none
CCNc1ccnc(-c2cccc3[nH]ccc23)n1	none
CCOc1ccc(-c2nc3s/c(=C\c4ccc(OC)cc4OC)c(=O)n3n2)cc1	none
Cc1cc2c(Nc3ccc(C(C)C)cc3)ncnc2s1	none
O=C(CCc1nc(-c2ccccc2F)no1)Nc1ccc(F)cc1Cl	none
O=[N+]([O-])c1ccc(S(=O)(=O)N2CCN(c3ccccn3)CC2)cc1	none
CCCCc1ncc(-c2nccn2C(C)c2nccs2)[nH]1 (configuration not stated)	none
O=C(COc1ccccc1)N1CCN(S(=O)(=O)c2ccc([N+](=O)[O-])cc2)CC1	none
